This is an account of results in ChEMBL document CHEMBL4513146, “CO-ADD screening of Karazin Kharkiv National University (Ukraine) compounds”.

Measured potencies and affinities stand elsewhere.

The subject of one assay is Klebsiella pneumoniae. The following applies: Concentration 32 ug.mL-1;; ASSAY_TEST Inhibition of Bacterial Growth; detection method Absorption (OD600); MEDIA CAMHB; plate type 384well; NBS; CORNING #3640; time 18 hr.
For a further assay, the system named is Candida albicans. The following applies: Concentration 32 ug.mL-1; ASSAY_TEST Inhibition of Fungal Growth; detection method Absorption (OD530).
The next assay has as its system Cryptococcus neoformans. The settings on record: Concentration 32 ug.mL-1; ASSAY_TEST Inhibition of Fungal Growth; detection method Resazurin; Absorption (OD600-OD570); plate type 384well; NBS; CORNING #3640.

Turning to `O=S(=O)(c1ccc2nncn2c1)N(Cc1cc(F)cc(F)c1)c1ccc2c(c1)OCO2`, the Inhibition (in general, the change of the read-out against control, counted positive when it falls) with Klebsiella pneumoniae was 11.56%; in the assay on Candida albicans it was 2.54%; with Cryptococcus neoformans, -7.84%.
Take `O=C(Cn1nc2ccc(-c3ccccc3)nn2c1=O)NC1CCCCC1`: the Inhibition is 16.29% in the assay on Klebsiella pneumoniae, 0.48% with Candida albicans and -16.53% in the assay on Cryptococcus neoformans.
The like results for `Cc1oc(-c2ccccc2)nc1CSc1nc2ccccc2n2c(C)nnc12` were, in that order, 7.15%, 9.66% and -6.62%.
On the same counts, the results for `O=C(Cn1nc2c(SC3CCCCC3)nccn2c1=O)Nc1ccc(F)cc1` are 10.22%, 0.1% and -30.85%.
As to `Cc1ccc(Sc2nccn3c(=O)n(CC(=O)N4CCN(c5ccccc5)CC4)nc23)c(C)c1`, the values for the Inhibition in the assay with Klebsiella pneumoniae, in the assay with Candida albicans and in the assay on Cryptococcus neoformans were 2.5%, 3.52% and -7.85%, respectively.
On the same counts, the results for `COC(=O)c1ccc(NC(=O)Cn2nc3c4sc(N5CCCC5)nc4ncn3c2=O)cc1` are -7.74%, 1.38% and -4.89%.
On the same counts, the results for `CCCCOc1ccc(-c2cc3c4nnc(SCC(=O)NCc5ccccc5)n4ccn3n2)cc1` are -0.43%, 3.39% and -8.72%.
The like results for `COc1ccc(Cn2nc3ccc(-c4ccc(Cl)cc4)nn3c2=O)cc1F` were, in that order, 16.23%, 0.27% and -15.51%.
On to `Cc1ccc(-n2ccn3c(SC(C)C(=O)Nc4ccc5c(c4)OCCO5)nnc3c2=O)cc1C` (stereo not given), for which the Inhibition with Klebsiella pneumoniae is 15.49%; with Candida albicans, 0.29%; in the assay on Cryptococcus neoformans, -6.97%.
The like results for `CCc1nnc2c(S(=O)(=O)N(Cc3ccccc3C)c3ccc(Cl)cc3)cccn12` were, in that order, 3.29%, 6.38% and -5.94%.
The like results for `Cc1cc(C)cc(N(Cc2cccc(Cl)c2)S(=O)(=O)c2cccn3cnnc23)c1` were, in that order, 9.53%, 1.12% and -7.68%.
For the molecule `CCc1nnc2ccc(S(=O)(=O)N(Cc3ccc(F)cc3)c3ccc(OC)cc3)cn12`, the Inhibition in the assay on Klebsiella pneumoniae is 5.94%; in the assay with Candida albicans, -0.37%; with Cryptococcus neoformans it was -3.5%.
For the molecule `COC(=O)c1ccc(CN(c2ccc(C)cc2)S(=O)(=O)c2ccc3nnc(C)n3c2)o1`, the Inhibition in the assay on Klebsiella pneumoniae was 8.84%; with Candida albicans, 0.1%; in the assay with Cryptococcus neoformans it was -13.09%.
On the same counts, the results for `COc1ccc(-n2ccn3c(-c4cccc([N+](=O)[O-])c4)nnc3c2=O)cc1` are 3.7%, 0.19% and -14.9%.
The like results for `COc1ccc(NC(=O)Cn2nc3c4cc(-c5ccc(C)cc5)nn4ccn3c2=O)cc1` were, in that order, -1.42%, -0.28% and -12.53%.
Turning to `O=C(CSc1nc2ccccc2n2cnnc12)N1CCN(c2ccc(F)cc2)CC1`, the Inhibition with Klebsiella pneumoniae amounted to 8.82%; in the assay on Candida albicans, 1.33%; in the assay on Cryptococcus neoformans it was 6.24%.
For the molecule `COc1ccc(N2CCN(C(=O)Cn3nc4ccc(S(=O)(=O)C(C)(C)C)nn4c3=O)CC2)cc1`, the Inhibition with Klebsiella pneumoniae is given as 18.13%; in the assay with Candida albicans, -0.23%; in the assay on Cryptococcus neoformans it was -28.46%.
Regarding `CCc1cccc(NC(=O)CSc2nnc3c(=O)n(-c4cccc(OC)c4)ccn23)c1`, the Inhibition is 7.34% with Klebsiella pneumoniae, 13.59% in the assay with Candida albicans and -2.76% in the assay with Cryptococcus neoformans.
The like results for `O=c1c2nnc(SCc3ccc(Cl)cc3)n2ccn1-c1ccc(F)cc1` were, in that order, 9.2%, 1.38% and -5.79%.
The like results for `Cc1oc(-c2ccccc2)nc1CSc1nc2ccccc2n2c(C(C)C)nnc12` were, in that order, 2.59%, 6.41% and -7.85%.
The like results for `COc1ccccc1N1CCN(C(=O)Cn2nc3c(Oc4ccc(C)cc4)nccn3c2=O)CC1` were, in that order, 13.94%, 1.98% and -10.45%.
`Cc1ccc(NC(=O)Cn2nc3c(SC4CCCCC4)nccn3c2=O)cc1`: the Inhibition is reported as 5.75% in the assay on Klebsiella pneumoniae, -2.16% in the assay on Candida albicans and -28.82% in the assay with Cryptococcus neoformans.
`Cc1ccc(Oc2nccn3c(=O)n(CC(=O)N4CCN(c5ccc(F)cc5)CC4)nc23)cc1`: the Inhibition in the assay with Klebsiella pneumoniae is reported as 19.83%; with Candida albicans, 0.18%; in the assay with Cryptococcus neoformans it was -7.7%.
For the molecule `CCOC(=O)c1ccc(NC(=O)Cn2nc3c4cc(-c5ccc(C)cc5)nn4ccn3c2=O)cc1`, the Inhibition with Klebsiella pneumoniae is on record as -1.86%; with Candida albicans, 7.19%; in the assay on Cryptococcus neoformans it was -28.56%.
The like results for `Cc1nnc2c(=S)[nH]c3ccccc3n12` were, in that order, 21.93%, -0.01% and -43.69%.
The like results for `CSc1cccc(NC(=O)Cn2nc3c(SCc4ccc(Cl)cc4)nccn3c2=O)c1` were, in that order, 7.71%, 19.01% and -40.36%.
The like results for `CC(C)c1nnc2c(=O)n(CC(=O)Nc3ccc(F)cc3)c3ccccc3n12` were, in that order, 21.13%, 1.82% and -21.16%.
Take `O=c1c2sccc2n2c(=O)n(Cc3ccccc3F)nc2n1CCc1ccccc1`: the values for the Inhibition in the assay with Klebsiella pneumoniae, with Candida albicans and with Cryptococcus neoformans were 8.76%, 0.77% and -30.71%, respectively.
On the same counts, the results for `COc1ccc(NC(=O)Cn2nc3ccc(-c4ccc(C)c(C)c4)nn3c2=O)cc1OC` are 6.13%, 32.8% and -43%.
As to `Cc1ccc(NC(=O)Cn2nc3c4cc(-c5ccc(C)c(C)c5)nn4ccn3c2=O)c(C)c1`, the values for the Inhibition in the assay with Klebsiella pneumoniae, in the assay with Candida albicans and with Cryptococcus neoformans were -6.92%, -0.38% and -15.91%, respectively.
